Structures are written as SMILES. This is part of a sample that, as a whole, favours compounds with a hit. Of some 83,000 tested, about 20% had one in any assay.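 In brief: 96-well plates, 48 h treatment, single concentration, percent growth endpoint.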 Values without a mark were called inactive. The source made the active and inactive calls. How the source made its calls: active means growth percent below 10; inactive means the rest.

Holding throughout (experiment): NCI-60 one-dose screen, 48 h (100 = growth as untreated, 0 = no growth, -100 = all killed)
What all share (conditions): 10 µM unless noted

For assay [1], the system named is SK-MEL-2 melanoma.
Assay [2] has as its system EKVX NSCLC.
Assay [3] deals with SN12C renal.
Assay [4] relates to UO-31 renal.
The test system of assay [5] is TK-10 renal.
The subject of assay [6] is ACHN renal.
Assay [7] concerns CAKI-1 renal.
Assay [8] concerns A498 renal.
In assay [9] the test system is CCRF-CEM leukemia.
The subject of assay [10] is MOLT-4 leukemia.
Assay [11] relates to SR leukemia.
The test system of assay [12] is RPMI-8226 leukemia.
For assay [13], the system named is OVCAR-8 ovarian.
Assay [14] deals with OVCAR-5 ovarian.
Assay [15] deals with OVCAR-4 ovarian.
Assay [16] has as its system SK-OV-3 ovarian.
The subject of assay [17] is IGROV1 ovarian.
In assay [18] the test system is OVCAR-3 ovarian.
Assay [19] deals with HS 578T breast.
The test system of assay [20] is NCI/ADR-RES ovarian.

In the case of `N#Cc1c(N)nc2c(nnn2-c2cccc(C(F)(F)F)c2)c1N`, the growth is 91.2% in [1]; 29.1% in assay [2]; 87.7% in assay [3]; 58.2% in assay [4]; 90.2% in [5]; 87.7% in assay [6]. In addition, the growth was 77.2% in [7]; 97.7% in assay [8]; 87.9% in assay [9]; 75.8% in assay [10]; 83.1% in assay [11]; 82.4% in assay [12]. Besides, the growth in assay [13] was 89.3%; in assay [14] it was 102%; in assay [15], 87.5%; in [16] it was 84.9%; in assay [17], 81.1%; in [18], 97.9%. Besides, the values for the growth in assay [19] and in [20] were 46.2% and 95.8%, respectively.

As to `Cc1c(C(=O)O)nnn1-c1nccs1`, the growth was 94.1% in assay [1]; 92.9% in [2]; 101% in assay [3]; 91% in assay [4]; 101% in assay [5]; 99.9% in assay [6]. Further, the growth was 94.3% in [7]; 86.4% in [8]; 93.3% in [9]; 103% in assay [10]; 101% in [11]; 93% in [12]. The growth in [13] was 91.6%; in assay [14], 104%; in assay [15], 96.7%; in assay [16] it was 90.8%; in [17] it was 104%; in assay [18] it was 106%. Also, the growth in [19] is 86.9%; in assay [20], 103%.

As to `CCc1nc2ccccc2[nH]1`, the growth in assay [1] is 127%; in [2] it was 112%; in assay [3], 95.6%; in assay [4], 80.1%; in assay [5], 118%; in assay [6], 108%. The growth is 109% in assay [7]; 96.1% in assay [8]; 98.8% in assay [9]; 97.5% in assay [10]; 100% in assay [11]; 98.9% in [12]. Also, the growth in assay [13] was 101%; in assay [14] it was 110%; in [15] it was 112%; in assay [16] it was 105%; in assay [17] it was 130%; in [18], 119%. Besides, the growth in assay [19] is 94.3%; in [20], 111%.

With `CN(C)CCN1C(=O)c2cccc3c(-c4ccc(-c5nc6c7ccccc7c7ccccc7c6[nH]5)cc4)ccc(c23)C1=O`, the growth in [1] is 105%; in assay [2] it was 93.9%; in assay [3], 97.4%; in [4] it was 96.8%; in assay [5], 105%; in assay [6], 112%. Moreover, the growth was 88% in assay [7]; 100% in assay [8]; 55.4% in assay [9]; 84% in [10]; 38.6% in assay [11]; 54.9% in [12]. Moreover, the growth in [13] is 52%; in [14] it was 123%; in assay [15] it was -2.99% (active); in [16], 109%; in assay [17] it was 96.3%; in assay [18] it was 117%. Besides, the growth in [19] was 117%; in assay [20], 88.1%.

For the compound `NC(N)=N/N=C(/c1ccccc1)c1ccccc1F`, the growth in assay [1] was 70.5%; in assay [2], 60%; in [3], 37.1%; in assay [4], 44%; in assay [5], 64.9%; in assay [6], 41%. Moreover, the growth is 35.7% in [7]; 44.9% in assay [8]; -2.22% (active) in [9]; 22.4% in assay [10]; 3.14% (active) in [11]; -36.8% (active) in assay [12]. The growth in [13] is 45.5%; in [14], 76.4%; in assay [15], 36.7%; in [16], 19.5%; in assay [17], 20.7%; in assay [18], -0.0856% (active). The growth in [19] was 38.5%; in assay [20], 59.6%.

Regarding `O=[N+]([O-])c1ccccc1C(O)Cc1ccc2ccccc2n1` (stereo not given), the growth in [1] is 108%; in [2], 83.8%; in [3], 95.2%; in assay [4] it was 66.6%; in assay [5], 148%; in assay [6], 85.9%. Also, the growth in assay [7] is 88%; in assay [8], 68%; in assay [9], -50.2% (active); in assay [10], -6.33% (active); in [11] it was 95.6%; in assay [12], 95.1%. Besides, the growth was 97.2% in assay [13]; 91.1% in [14]; 92.8% in assay [15]; 84.9% in assay [16]; 80.5% in assay [17]; 93.2% in [18]. In addition, the growth in assay [19] is 98.9%; in assay [20], 93%.

`CC(=O)Nc1cccc(C2=CC(c3ccc(C)cc3)n3ncnc3N2)c1` (stereo not given): the growth in assay [1] is 103%; in assay [2], 102%; in assay [3], 101%; in assay [4] it was 79.7%; in assay [5], 110%; in assay [6] it was 96.7%. Also, the growth was 106% in [7]; 93.9% in [8]; 110% in [9]; 87.9% in [10]; 78.8% in assay [11]; 73.8% in assay [12]. The growth in [13] was 101%; in assay [14], 95.2%; in [15], 103%; in assay [16], 133%; in assay [17], 114%; in assay [18], 101%. For the same compound, the growth in assay [19] was 92.8%; in [20] it was 97.6%.

`N#Cc1c(N)n2c(nc1=Nc1ccc([N+](=O)[O-])cc1)sc1cc(Cl)ccc12`: the growth in assay [1] is 99.4%; in [2], 84.3%; in assay [3], 89.4%; in assay [4], 75.2%; in assay [5], 148%; in assay [6], 90.7%. Further, the growth in assay [7] was 85.2%; in assay [8], 102%; in [9], 83.6%; in assay [10] it was 93.4%; in [11], 34.7%; in assay [12], 49.7%. In addition, the growth is 94.5% in assay [13]; 101% in assay [14]; 86.1% in assay [15]; 76.4% in [16]; 82.3% in assay [17]; 108% in [18]. Further, the growth in [19] is 79%; in assay [20] it was 95.2%.

These data come from PubChem BioAssay (NCI).
